From PubChem
Only some compounds are listed: those with a hit (about 19% of all), similar ones and a draw of the others.
DT40 TDP1 no CPT: qHTS for Inhibitors of human tyrosyl-DNA phosphodiesterase 1 (TDP1): qHTS in cells in absence of CPT | DT40 Tdp1-/- hTDP1 cells, no CPT, ATP luminescence, 48 h | Potency, µM (highest dose often 46.2 µM), most hits filed as inhibitors | 15% of 420,000 active; also: nearly all actives have a fitted effect of over 55% in size
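Chicken DT40 Tdp1-/- cells complemented with human TDP1, screened without camptothecin (DMSO vehicle only), 400 cells/well. Compounds pin-transferred, cells incubated at 37 °C for at least 48 hr. Growth read as ATP-dependent luminescence (CellTiter-Glo, 30 min at RT).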
HT1080 IDH1KD tx: toxicity to HT-1080 IDH1 knockdown cells (counter line); HT-1080 IDH1 knockdown viability, ATP luminescence, 48 h; Potency, µM (highest dose often 46.1 µM), usual class: cytotoxic; 2% of 360,000 active
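After a 2 h attachment period, IDH1KD HT-1080 cells took pin-transferred compound for 48 h at 37 °C; ATP-based luminescence after 10 min room-temperature reagent incubation reported viability.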
TDP1 cell CPT: growth inhibition of DT40 Tdp1-/-;hTDP1 cells with camptothecin (screen for TDP1 inhibitors) | chicken DT40 Tdp1-/-;hTDP1 cells + 20 nM CPT, ATP luminescence, 48 h | Potency, µM (doses to about 46.2 µM), hits mostly inhibitors | 12% of 420,000 active | AID 686979; also: nearly all actives have a fitted effect of over 55% in size
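Chicken DT40 Tdp1-/- cells stably complemented with human TDP1 were seeded at 400 cells/well in medium containing 20 nM camptothecin, exposed to pin-transferred compounds, and grown at 37 °C for at least 48 hr. Viability was read as ATP luminescence.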
IL-1B inflam inh: blocks inflammasome-driven IL-1 beta release; THP-1 LPS/ATP IL-1B secretion, AlphaLISA, 16 h; stronger effect = lower value; activity change, % at 57.5 µM; 4.7% of 360,000 active; in the data active = activity change below about -50%; inconclusive = mostly about -30% to -49%
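THP-1 cells pretreated 1 hr with compounds (up to 57.5 uM final), then stimulated with LPS (250 ng/mL final) plus ATP (1.25 mM final); secreted IL-1B measured by AlphaLISA after 16 hr, decreased signal indicating inhibition.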
HT1080NT lethal: kills 2HG-producing HT-1080-NT fibrosarcoma cells; 1.6% of 360,000 active; HT-1080-NT fibrosarcoma viability, CellTiter-Glo ATP luminescence, 48 h; Potency, µM (doses to about 46.1 µM), hits mostly cytotoxic; AID 686970;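 also: NT is the 2HG producing partner of a matched IDH1 knockdown line; nearly all actives have a fitted effect of over 55% in size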
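A 48-hour cytotoxicity screen used HT-1080-NT cells plated 2 hours before compound delivery. ATP-based CellTiter-Glo luminescence measured viability, normalized to DMSO and no-cell controls.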
Of the large screens only hits and unclear results are named; the others gave an inactive call. Unless noted, calls follow the shape of the dose curve; as a rule, active = well fitted curve in the direction sought with a large enough effect; inconclusive = small, poorly fitted or top-dose-only effect, or another doubt; inactive = no such curve, though single readings can be large; an effect the other way counts as inactive or inconclusive.

CCCCOP(=O)(c1ccc(N(C)C)cc1)C(Nc1ccccc1)c1ccccc1 (centres undefined)	DT40 TDP1 no CPT 21µM, TDP1 cell CPT 15µM, IL-1B inflam inh -96
C[C@]12CCC3C(CC[C@]4(O)C[C@@H](O)CC[C@]34C=O)[C@@]1(O)CC[C@@H]2C1=CC(=O)OC1 (some centres undefined)	DT40 TDP1 no CPT 6µM, TDP1 cell CPT 9.4µM (no result: HT1080 IDH1KD tx, IL-1B inflam inh, HT1080NT lethal)
CC(=NCc1ccc2c(c1)OCO2)c1c(O)n(-c2ccccc2)c(=O)[nH]c1=O	HT1080 IDH1KD tx inconclusive
CCC1CN2CCc3cc(OC)c(OC)cc3C2CC1CC1NCCc2cc(OC)c(OC)cc21 (centres undefined)	DT40 TDP1 no CPT 0.15µM, TDP1 cell CPT 0.21µM (no result: HT1080 IDH1KD tx, IL-1B inflam inh, HT1080NT lethal)
COc1ccc(C(=O)N/N=C/C23CC[C@@H](O)CC2(O)CC[C@@H]2[C@@H]3CCC3(C)C(C4=CC(=O)OC4)CCC23O)cc1 (some centres undefined)	HT1080 IDH1KD tx inconclusive, IL-1B inflam inh -71, HT1080NT lethal inconclusive
CC12CC[C@H]3[C@@H](CCC4(O)C[C@H](O)CCC34/C=N/NC(=O)c3ccccc3F)C1(O)CCC2C1=CC(=O)OC1 (some centres undefined)	HT1080 IDH1KD tx inconclusive
CC12CC[C@H]3[C@@H](CCC4(O)C[C@H](O)CCC34/C=N/NC(=O)c3ccc(O)cc3)C1(O)CCC2C1=CC(=O)OC1 (some centres undefined)	none
CC(C)c1ccc(N2C(=O)NC(=O)/C(=C\C=C\c3ccco3)C2=O)cc1	DT40 TDP1 no CPT inconclusive, HT1080 IDH1KD tx 5.8µM, TDP1 cell CPT inconclusive, IL-1B inflam inh -100, HT1080NT lethal 4.1µM
COc1cc(C(=O)N/N=C/C23CC[C@@H](O)CC2(O)CC[C@@H]2[C@@H]3CCC3(C)C(C4=CC(=O)OC4)CCC23O)ccc1O (some centres undefined)	HT1080 IDH1KD tx 23µM
Cc1ccc2c(c1)cc(C(=O)Nc1ccccc1C)n2C	DT40 TDP1 no CPT 1.2µM, TDP1 cell CPT inconclusive (no result: HT1080 IDH1KD tx, IL-1B inflam inh, HT1080NT lethal)
CC(C)OP(=O)(OC(C)C)C(O)c1ccccc1F (centres undefined)	none
O=C(O)CCCCCCNC1c2ccccc2CCc2ccccc21	none (no result: HT1080 IDH1KD tx, IL-1B inflam inh, HT1080NT lethal)
CC[C@@H]([C@H](C)O)n1ncn(-c2ccc(N3CCN(c4ccc(OC[C@@H]5CO[C@@](Cn6cncn6)(c6ccc(F)cc6F)C5)cc4)CC3)cc2)c1=O	DT40 TDP1 no CPT inconclusive (no result: HT1080 IDH1KD tx, IL-1B inflam inh, HT1080NT lethal)
CN(C)c1ccc(C(O)P(=O)(OCc2ccccc2)c2ccc(N(C)C)cc2)cc1 (centres undefined)	DT40 TDP1 no CPT inconclusive, TDP1 cell CPT inconclusive
C[n+]1ccc(-c2ccccc2)c2ccccc21	DT40 TDP1 no CPT 2.6µM, TDP1 cell CPT 2.3µM, HT1080NT lethal inconclusive
Cc1o[nH]c(=O)c1C[C@H](N)C(=O)O	none (no result: HT1080 IDH1KD tx, IL-1B inflam inh, HT1080NT lethal)
CCC(=Nc1ccccc1N)c1c(O)[nH]c(=O)[nH]c1=O	none
CN(C)c1ccc(C(=O)N/N=C/C23CC[C@@H](O)CC2(O)CC[C@@H]2[C@@H]3CCC3(C)C(C4=CC(=O)OC4)CCC23O)cc1 (some centres undefined)	HT1080 IDH1KD tx 10µM, IL-1B inflam inh inconclusive, HT1080NT lethal inconclusive
N#Cc1cccc(NC(=O)N2CC[C@@]3(CCCN(C(=O)Oc4ccccc4)C3)C2)c1	DT40 TDP1 no CPT inconclusive (no result: HT1080 IDH1KD tx, IL-1B inflam inh, HT1080NT lethal)
CC[C@H]1CN2CCc3cc(OC)c(OC)cc3C2C[C@@H]1C[C@H]1NCCc2cc(OC)c(OC)cc21 (some centres undefined)	DT40 TDP1 no CPT 0.0082µM, HT1080 IDH1KD tx 0.052µM, TDP1 cell CPT 0.13µM, IL-1B inflam inh -108, HT1080NT lethal 0.052µM
C#C[C@]1(O)CCC2C3C(CC[C@@]21C)[C@@]1(C)CC[C@@H](O)CC1=C[C@H]3O (some centres undefined)	DT40 TDP1 no CPT 23µM, TDP1 cell CPT inconclusive
COc1ccc(CC2c3cc(OC)c(OC)cc3CCN2C)cc1O (centres undefined)	none
Cc1c(C)c2ccc(OCC(=O)N3C[C@H]4C[C@@H](C3)c3cccc(=O)n3C4)cc2oc1=O	none
